Mtb betalactam = beta-lactam sensitization of Mtb H37Rv, H37Rv; M. tuberculosis H37Rv growth with meropenem, percent inhibition; inhibition, % at 25 µM; hit rate 0.27% among 330,000; call rule not given here;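 also: growth measured after seven days incubation then overnight dye step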
Rv3671c inh = Rv3671c serine protease inhibitors, primary screen, biochemical, fluorescence polarization, M. tuberculosis H37Rv | P9WHR9 | inhibition, % at 5.96 µM | hit rate 0.048% among 320,000 | AID 2606, 2010; in the data active = inhibition above about 38%;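 also: extracellular domain of Rv3671c used as enzyme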
UGM FP inh = M. tuberculosis UGM enzyme inhibitors, primary screen, biochemical, fluorescence polarization, single point. UDP-galactopyranose mutase (Mycobacterium tuberculosis (strain ATCC 25618 / H37Rv)), …. purified UGM, fluorescence polarization probe displacement. inhibition, % at 10 µM. hit rate 0.06% among 320,000. AID 504406, 2011; in the data active = inhibition above about 10%, passing the limit was not always enough
Target sequence (P9WIQ1 whole entry, looked up): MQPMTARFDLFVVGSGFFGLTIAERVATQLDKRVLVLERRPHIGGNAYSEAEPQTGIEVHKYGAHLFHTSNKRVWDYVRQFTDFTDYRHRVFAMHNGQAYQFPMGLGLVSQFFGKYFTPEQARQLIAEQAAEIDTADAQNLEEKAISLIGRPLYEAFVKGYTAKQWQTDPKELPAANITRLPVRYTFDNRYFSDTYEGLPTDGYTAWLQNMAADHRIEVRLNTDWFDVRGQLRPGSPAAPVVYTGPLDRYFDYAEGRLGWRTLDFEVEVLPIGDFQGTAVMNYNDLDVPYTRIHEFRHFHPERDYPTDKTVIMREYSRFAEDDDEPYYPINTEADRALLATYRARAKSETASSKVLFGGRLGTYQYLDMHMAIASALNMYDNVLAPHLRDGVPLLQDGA
RecA splice inh = Mtb RecA intein splicing inhibitors, primary screen, biochemical, fluorescence, HTS; Protein RecA (Mycobacterium tuberculosis (strain ATCC 25618 / H37Rv)), P9WHJ3; cell-free RecA intein splicing; inhibition, % (test concentration not listed); hit rate 0.75% among 290,000; in the data active = inhibition above about 30%
GDH-TPI counter = GDH-TPI coupling enzyme inhibitors, primary screen, artefact control for M. tuberculosis FBA inhibitor project, biochemical, absorbance, full deck; GDH-TPI coupled enzyme counterscreen, NADH absorbance; inhibition, % at 4.8 µM; hit rate 1.2% among 360,000; in the data active = inhibition above about 30%
Mtb FBA inh = Mtb FBA enzyme inhibitors, primary screen, biochemical, fluorescence, strain H37Rv; purified M. tuberculosis FBA, fluorescence read-out; hit rate 2.3% among 360,000; inhibition, % at 1 µM; Fructose-bisphosphate aldolase (Mycobacterium tuberculosis (strain ATCC 25618 / H37Rv)), …; in the data active = inhibition above about 27%
Each line names hits and unclear results; the compound was inactive in the other large screens. This is a sample that favours compounds with a hit; in the whole collection about 4% have one here.

CCOC(=O)CC1=NN(c2ccccc2)C(=O)C1	RecA splice inh 66
CC1CC(C)CN(C(=O)COC(=O)c2ccc3ccccc3n2)C1 (stereo not given)	none (no result: RecA splice inh)
CC[N+](C)(C)CC/C=C1/c2ccccc2Sc2ccc(Cl)cc21	none
N#Cc1c(C(F)(F)F)cc(-c2cccs2)nc1SCC(=O)O	GDH-TPI counter 37
Cc1cc(C)cc(Cn2c3ccc(NC(=O)NCCc4cccs4)cc3c(=O)n2C)c1	Mtb FBA inh 171.1 (no result: Mtb betalactam, Rv3671c inh, UGM FP inh, RecA splice inh)
CCCNC(=O)c1c[nH]c2ccc(S(=O)(=O)N(C)c3ccc(OCC)cc3)cc2c1=O	none (no result: GDH-TPI counter, Mtb FBA inh)
Cc1cccc(NC(=O)c2ccc3[nH]c(=O)c(=O)[nH]c3c2)n1	GDH-TPI counter 31.6
Cc1cccc(C(C)Nc2ccc([N+](=O)[O-])cn2)c1 (stereo not given)	GDH-TPI counter 31
CCOc1ccc2[nH]c(C(=O)N/N=C/c3ccc(OC)cc3)cc2c1	GDH-TPI counter 55 (no result: Rv3671c inh)
O=C(c1ccc(O)c(Br)c1)c1cc(Br)ccc1O	GDH-TPI counter 35 (no result: Mtb betalactam, Rv3671c inh, UGM FP inh, RecA splice inh)
O=C(c1ccc(F)cc1)N1CCN(c2ccc(N3CCOCC3)nn2)CC1	none
N=c1c(C(=O)NCC2CCCO2)cc2c(=O)n3ccccc3nc2n1Cc1ccc(F)cc1 (stereo not given)	Mtb FBA inh active
COc1ccc(CN(C)C(=O)c2cc(S(=O)(=O)Nc3ccccc3F)ccc2C)c(OC)c1	Mtb betalactam inconclusive
CCN(C(=O)c1ccco1)C1C2CC3CC(C2)CC1C3 (stereo not given)	none
CCCN(C(=O)CSCc1ccc(Cl)cc1)c1c(N)n(Cc2ccccc2)c(=O)[nH]c1=O	none
c1cc(-c2ccc3c(c2)CCO3)n2cnnc2c1	none (no result: Mtb betalactam, Rv3671c inh, UGM FP inh, RecA splice inh)
Cc1ccc(-c2nc3ccccc3nc2-c2ccccc2)cc1	none
COc1ccc2c(Cn3cnc4cc([N+](=O)[O-])ccc4c3=O)cc(=O)oc2c1	GDH-TPI counter 31.2
COc1ccccc1C(=O)OCC#CCSc1nnc(-c2cccc3ccccc23)o1	none (no result: RecA splice inh)
CC1=NN(c2ccc(C(=O)O)cc2)C(=O)/C1=C/c1ccc(-c2ccccc2F)o1	none
Cc1ccc(NC(=O)C2CC(=O)N(C(C)C)C2)cc1C (stereo not given)	none
O=c1[nH]c(/C=C\c2cccc(F)c2)nc(O)c1[N+](=O)[O-]	GDH-TPI counter 31
CCOc1cc(/C=N\Nc2ncc(F)c(N3CCOCC3)n2)ccc1Oc1nc(Cl)ncc1F	GDH-TPI counter 32.7
COc1ccc2c(c1)C[C@]1(C)c3ccccc3C(=O)N(Cc3ccccc3)[C@H]21	none (no result: Mtb betalactam, Rv3671c inh, UGM FP inh, RecA splice inh)
COCCOC(=O)c1c(C)oc2ccc(OCc3cc(C(=O)OC)oc3C)cc12	none
CCOc1ccc2c(=O)c(Oc3ccccc3)c(C)oc2c1	none
CCOC(=O)Cc1csc(NC(=O)c2cc3c(s2)CCCC3)n1	GDH-TPI counter 31
Cc1ccccc1C(=O)/C=C1\NC(=O)CS1	GDH-TPI counter 48 (no result: RecA splice inh)
CCNC(=S)N=Nc1c(O)[nH]c2ccc([N+](=O)[O-])cc12	RecA splice inh 45
COc1ccc(C)cc1NC(=O)C1CCCN1C(=O)OCc1ccccc1 (stereo not given)	none (no result: UGM FP inh)
Cc1cccc(C(=O)Nc2cccc(NC(=O)c3ccccc3)c2)c1	none
COc1c(/C=N/Nc2ccc(C(=O)O)cc2)c(CCN(C)C(C)=O)cc2c1OCO2	GDH-TPI counter 36.7
CCn1cc(/C=C(\NC(=O)c2cc(OC)c(OC)c(OC)c2)C(=O)N2CCOCC2)c2ccccc21	GDH-TPI counter 31 (no result: Mtb betalactam, Rv3671c inh, UGM FP inh, RecA splice inh)
CCC(=O)CC(c1ccccc1)c1c(O)c2ccccc2sc1=O (stereo not given)	none
O=C(N/N=C/c1sc(=O)n(-c2ccccc2)c1Cl)c1ccncc1	GDH-TPI counter 36
Cc1c(OCC(=O)N2CCC(C(=O)NCCCC(=O)O)CC2)ccc2c1oc(=O)c1ccccc12	Mtb FBA inh 133
Cn1c(=O)c([N+](=O)[O-])c(N2CCSCC2)c2ccccc21	none (no result: RecA splice inh)
CC(=O)c1ccc(-c2nc3ccccc3n2C)o1	Mtb FBA inh active
O=P(c1ccccc1)(c1ccccc1)c1ccccc1C(Br)Br	none (no result: Mtb betalactam, Rv3671c inh, UGM FP inh, RecA splice inh)
O=C(NCc1ccccc1)c1cc(C2CCCCN2S(=O)(=O)c2cccs2)on1 (stereo not given)	none (no result: Mtb betalactam, Rv3671c inh, UGM FP inh, RecA splice inh)

Assay outcomes: PubChem, several laboratories
